The record followed here is PubChem BioAssay AID1839 (Johns Hopkins Ion Channel Center, 2009).

About 220 (9.2%) of roughly 2,400 compounds were called active. This is one part of a sample in which actives are shown more often than they occur. Unmarked numbers belong to inactive results.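 The calls were made as follows: active = signal change above the mean of dofetilide-free buffer controls plus 3 SD, so a positive margin; inactive = the rest.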

The assay is described as follows: nonspecific flux effects in parental CHO-K1, confirmation, counter-screen for hERG block protection project, cell-based, CHO-K1 parental line, FluxOR thallium flux (AID 1839).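 Also: compounds applied alone with no dofetilide to cells lacking hERG.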 The settings on record: CHO-K1 parental cells, FluxOR thallium flux fluorescence; at 10 µM.
On to `O=C(NN=C1c2ccccc2-c2ccccc21)c1ccccc1`, for which the signal change vs control minus 3*SD hit threshold (margin above threshold, higher = more increase) was -27.5%.
To `S=C(NCCc1ccccc1)N/N=C/c1c(Cl)cccc1Cl` belongs -34.7%; to `CCCCC(=O)Nc1ccc(NCc2ccc(C)s2)cc1`, -5.7%.
On to `COc1cc(NC(=O)CCCOc2ccc(Cl)cc2Cl)c(C(=O)O)cc1OC`, for which the signal change vs control minus 3*SD hit threshold (margin above threshold, higher = more increase) was -17.7%.
Turning to `CN1C(=O)/C(=N\OC(=O)c2cccc3ccccc23)c2ccccc21`, the signal change vs control minus 3*SD hit threshold (margin above threshold, higher = more increase) is -18.7%.
For `CCC1(C)Cc2c(sc3nc(SC)[nH]c(=S)c23)CO1` (stereo not drawn) the value was 48.8% (active); for `O=c1c(O)c(-c2cccs2)oc2ccccc12`, 39.2% (active).
Take `Cc1ccc2nc(NC(=S)NC(=O)c3cccs3)sc2c1`: the signal change vs control minus 3*SD hit threshold (margin above threshold, higher = more increase) was -3.1%.
`COc1cccc(C=NCCCN=Cc2cccc(OC)c2O)c1O`: the signal change vs control minus 3*SD hit threshold (margin above threshold, higher = more increase) was 0.5% (active).
As for `COc1ccc(-c2ccc(/C=N/NC(=O)c3cccnc3)o2)c([N+](=O)[O-])c1`, the signal change vs control minus 3*SD hit threshold (margin above threshold, higher = more increase) is -34.4%.
`Cc1cccc(C(=O)NC(=S)N(C)C2CCCCC2)c1`: the signal change vs control minus 3*SD hit threshold (margin above threshold, higher = more increase) was -9.9%.
Consider `O=c1c2ccccc2[nH]c(=S)n1C1CCCCC1`, for which the signal change vs control minus 3*SD hit threshold (margin above threshold, higher = more increase) is -31.6%.
For `COc1ccc(-n2c(O)c(/C=C3\C=Nc4ccccc43)c(=O)[nH]c2=O)cc1` the value was -43%; for `O=C(NC(=S)NCCc1ccccc1)c1cccc(Cl)c1`, -28.3%.
Take `CCn1c(SCC(=O)NC(=O)NCc2ccco2)nc2sc(C)c(C)c2c1=O`: the signal change vs control minus 3*SD hit threshold (margin above threshold, higher = more increase) was -17.8%.
Consider `Cc1ccc(O)c(C(=O)CC(=O)c2ccccc2Cl)c1`, for which the signal change vs control minus 3*SD hit threshold (margin above threshold, higher = more increase) was -27.9%.
Regarding `CCCCCN(C(=O)CCC(=O)OCC(=O)N(C)C1CCCCC1)c1c(N)n(CCCC)c(=O)[nH]c1=O`, the signal change vs control minus 3*SD hit threshold (margin above threshold, higher = more increase) was -20.9%.
To `CC1Cc2ccccc2N1C(=S)NC(=O)c1ccco1` (stereo not drawn) belongs -28.6%.
For `CC1=[N+]([O-])C(C)(C)C(c2ccc(Br)cc2)=[N+]1[O-]` the value was -17%; for `COC(=O)c1sccc1NC(=O)CSc1ccccc1NS(=O)(=O)c1cc(Cl)ccc1Cl`, -29.7%.
`Cc1ccc(-c2nc3ccccc3c(=O)n2O)cc1`: the signal change vs control minus 3*SD hit threshold (margin above threshold, higher = more increase) was -12.7%.
For `S=c1nc[nH]c2c1sc1nc(-c3ccccc3)c3c(c12)CCCC3` the value was -5.5%; for `O=C1OC(/C=C/c2ccc(Cl)cc2Cl)=NC/1=C\c1cccs1`, -32.3%.
Regarding `Cc1[nH]n(-c2ccc(Cl)cc2)c(=O)c1/C=N/c1nnc(-c2ccccc2)s1`, the signal change vs control minus 3*SD hit threshold (margin above threshold, higher = more increase) was 78.7% (active).
For `CCN(CC)C(=S)NC(=O)c1ccc(OC)c(Br)c1` the value was -18.8%.
To `CC1CCN(C(=S)NC(=O)c2cccs2)CC1` belongs -12%; to `O=C(CN1C(=O)S/C(=C\c2cccs2)C1=O)Nc1ccc(C(=O)O)c(O)c1`, -0.8%; to `Fc1cccc2sc(Nc3nc4c(F)cccc4s3)nc12`, -6.3%.
In the case of `O=c1c2cc(Br)ccc2nc(-c2ccc([N+](=O)[O-])cc2)n1O`, the signal change vs control minus 3*SD hit threshold (margin above threshold, higher = more increase) is 6.7% (active).
For `COc1ccc(C(=O)NNC(=O)C(=O)Nc2ccc(C)c(Cl)c2)cc1` the value was -14.1%; for `CCOc1ccc(C(=O)Nc2ccccc2C(=O)O)cc1`, -21.4%.
To `Cc1ccc(NC(=S)NC(=O)c2ccc(-c3ccccc3)cc2)cc1` belongs -23.5%.
In the case of `O=C(Nc1ccc(Cl)c(Cl)c1)Nc1nnc(CSc2ccccc2)s1`, the signal change vs control minus 3*SD hit threshold (margin above threshold, higher = more increase) is -17.6%.
Consider `Cc1nc(NCc2cccnc2)c2c3c(sc2n1)CC(C)CC3` (stereo not drawn), for which the signal change vs control minus 3*SD hit threshold (margin above threshold, higher = more increase) was 5.6% (active).
Take `COc1ccc(-n2c(=S)[nH]c3ccccc3c2=S)cc1`: the signal change vs control minus 3*SD hit threshold (margin above threshold, higher = more increase) was -30.8%.
With `O=C1CSC(=S)N1/N=C/c1cc(Br)ccc1O`, the signal change vs control minus 3*SD hit threshold (margin above threshold, higher = more increase) was -42.6%.
To `CC(C)(C)Cc1nnc(NC(=O)c2ccco2)s1` belongs -32.3%.
In the case of `COCCn1nnnc1C(c1ccc(C(F)(F)F)cc1)N1CCOCC1` (stereo not drawn), the signal change vs control minus 3*SD hit threshold (margin above threshold, higher = more increase) is -34%.
Turning to `COc1cccc(C(=O)/C=C/Nc2ccc(S(=O)(=O)Nc3cnc4ccccc4n3)cc2)c1`, the signal change vs control minus 3*SD hit threshold (margin above threshold, higher = more increase) is -33.7%.
`O=c1c2ccccc2[nH]c(=S)n1CCc1ccccc1`: the signal change vs control minus 3*SD hit threshold (margin above threshold, higher = more increase) is 5.9% (active).
Regarding `COC(=O)Nc1c(-c2ccccc2)nc2ccccn12`, the signal change vs control minus 3*SD hit threshold (margin above threshold, higher = more increase) was -32.5%.
For `COC(=O)C1=NN(C(=O)c2cccc(Br)c2)C(O)(c2ccc(Cl)cc2)C1` (stereo not drawn) the value was 64.5% (active).
For `COC(=O)C1=C(C)N(CC2CCCO2)C(=O)/C1=C\c1ccc(O)cc1` (stereo not drawn) the value was -14.9%; for `COC(=O)C1CCCN1C(=O)COc1ccc(Cl)cc1Br` (stereo not drawn), -25.2%.
As to `Cc1ccc(OCC(=O)NC(=S)Nc2ccc(Br)cn2)cc1`, the signal change vs control minus 3*SD hit threshold (margin above threshold, higher = more increase) is -4.8%.
For `C=CCNC(=O)c1ccccc1NC(=O)COc1ccc(OC)cc1` the value was -31.9%; for `S=c1[nH]c2cc(-c3ccccc3)ccc2o1`, 38.6% (active); for `CCC(=O)N1CCN(c2nc(CC)nc3sc4c(c23)CCCC4)CC1`, -56%.
To `COc1ccc(C(=O)CC(=O)C(=O)Nc2ccccc2Cl)cc1` belongs 10.1% (active); to `COc1ccc(OC)c(NC(=O)C(=O)NNC(=O)C23CC4CC(CC(C4)C2)C3)c1`, 42.5% (active); to `CC(=O)N1c2ccc(N=Cc3cc(Br)cc(Br)c3O)cc2CC1C` (stereo not drawn), 1.6% (active).
Turning to `CCOc1cc(N2CCOCC2)c(OCC)cc1NC(=O)Cc1ccccc1`, the signal change vs control minus 3*SD hit threshold (margin above threshold, higher = more increase) is -13.5%.
To `CCC1(c2ccccc2)NC(=S)N(c2ccc(C)c(C)c2)N1` (stereo not drawn) belongs 48.1% (active); to `C=CCNC(=S)Nc1sc2c(c1C(=O)OCC)CC(C)(CC)OC2` (stereo not drawn), -1.5%.
For `CCOP(=O)(OCC)C(NC(=O)c1ccc(OC)c(OC)c1)c1ccccc1` (stereo not drawn), the signal change vs control minus 3*SD hit threshold (margin above threshold, higher = more increase) is -21.4%.
`CCOC(=O)C1=NN(C(=O)c2ccc(C)cc2)C(O)(c2ccc(Cl)cc2)C1` (stereo not drawn): the signal change vs control minus 3*SD hit threshold (margin above threshold, higher = more increase) is 50.6% (active).
For the compound `O=C(NNC(=S)NC(=O)c1sc2ccccc2c1Cl)c1ccc(Cl)cc1`, the signal change vs control minus 3*SD hit threshold (margin above threshold, higher = more increase) was -22.6%.
For `CCOc1ccc2nc(/N=C/c3c(C)[nH]n(-c4ccc(C)cc4)c3=O)sc2c1` the value was 33.5% (active).
To `NC(=O)[C@@H]1CCCN1Cc1nc(Cc2ccccc2Cl)no1` belongs -33.1%; to `CCOc1ccc2nc(N3C(=O)/C(=C/c4ccccc4)NC3=S)sc2c1`, -18.8%; to `C/C(=N\NC(N)=S)c1cccnc1`, -29.6%.
Regarding `CCOc1ccccc1NC(=O)C(=O)CC(=O)c1cccc(OC)c1`, the signal change vs control minus 3*SD hit threshold (margin above threshold, higher = more increase) is -25.9%.
Consider `CCOC(=O)Cc1csc(NC(=S)NC(=O)c2ccccc2C)n1`, for which the signal change vs control minus 3*SD hit threshold (margin above threshold, higher = more increase) is -13.6%.
Turning to `COc1ccc(NC(=S)NC(=O)c2ccc(Br)o2)cc1`, the signal change vs control minus 3*SD hit threshold (margin above threshold, higher = more increase) is -13.4%.
Consider `COc1cc(NC(=O)c2ccccc2)c(OC)cc1NC(=O)Cc1ccc(Br)cc1`, for which the signal change vs control minus 3*SD hit threshold (margin above threshold, higher = more increase) is -10.9%.
With `O=C(COC(=O)c1cnccn1)c1ccc(Cl)cc1`, the signal change vs control minus 3*SD hit threshold (margin above threshold, higher = more increase) was -30.4%.
`O=C(CNC(=S)NC(=O)c1ccc(Br)o1)c1ccccc1`: the signal change vs control minus 3*SD hit threshold (margin above threshold, higher = more increase) is -26.3%.
For `COc1ccc(-n2nc(C)cc2Nc2ccccc2C(=O)O)cc1` the value was 0.3% (active); for `CCOC(=O)c1sc(NC(=S)NC(=O)c2ccco2)nc1C`, -14.4%.
For `Cn1c(=S)[nH]c2sc3c(c2c1=O)CCC(C(C)(C)C)C3` (stereo not drawn), the signal change vs control minus 3*SD hit threshold (margin above threshold, higher = more increase) is 32% (active).
Regarding `O=C(NC(=S)Nc1ccc(N2CCCCC2)cc1)c1ccco1`, the signal change vs control minus 3*SD hit threshold (margin above threshold, higher = more increase) was 9.4% (active).
As to `COc1cccc(NC(=O)CSCc2n[nH]c(=O)[nH]2)c1`, the signal change vs control minus 3*SD hit threshold (margin above threshold, higher = more increase) is -30%.
Take `CCOc1ccccc1Nc1nc(-c2sc(C)nc2C)cs1`: the signal change vs control minus 3*SD hit threshold (margin above threshold, higher = more increase) is -38.3%.
To `O=C(NC(=S)Nc1ccccc1Cl)c1ccco1` belongs -7.5%; to `CCOc1cc(Br)c(C(=O)O)cc1OC`, -30.9%; to `CCOC(=O)c1sc2nc(Cc3ccc(Cl)cc3)[nH]c(=S)c2c1C`, -19.8%.
To `COc1cc(NC(=O)c2ccccc2OCc2ccccc2)cc(OC)c1OC` belongs -34.3%; to `Cc1ccc(C(=O)NNC(=S)NC(=O)c2ccc(Cl)cc2)cc1`, -46.2%; to `CSc1nc2c(c(=O)[nH]1)C(c1ccc(F)cc1)CC(=O)N2` (stereo not drawn), -36%.
On to `O=c1c2cc(Br)ccc2nc(-c2ccccc2)n1O`, for which the signal change vs control minus 3*SD hit threshold (margin above threshold, higher = more increase) was 5.2% (active).
For `O=C(NC(=S)N1CCc2ccccc21)c1ccco1` the value was -18.3%; for `COc1ccc(C(=O)CC(=O)C(=O)Nc2ccccc2OC)cc1`, -25.2%; for `Cc1nn(-c2ccccc2)c(C)c1S(=O)(=O)O`, -23.2%.
For the compound `O=C(O)c1ccc(S(=O)(=O)/N=C2\C=C(Nc3ccccc3F)C(=O)c3ccccc32)cc1`, the signal change vs control minus 3*SD hit threshold (margin above threshold, higher = more increase) is -14.9%.
Turning to `Cc1noc(C)c1-c1nnc(-c2ccc(C(F)(F)F)cc2)o1`, the signal change vs control minus 3*SD hit threshold (margin above threshold, higher = more increase) is -18.1%.
As for `Cc1[nH]c(-c2ccccn2)nc(=S)c1Cl`, the signal change vs control minus 3*SD hit threshold (margin above threshold, higher = more increase) is 18.1% (active).
Consider `ON/C=N/C(=S)Nc1ncc(C(F)(F)F)cc1Cl`, for which the signal change vs control minus 3*SD hit threshold (margin above threshold, higher = more increase) is 6.1% (active).
On to `Cc1[nH]n2c(=O)cc(C(C)(C)C)nc2c1-c1ccccc1`, for which the signal change vs control minus 3*SD hit threshold (margin above threshold, higher = more increase) was -21.1%.
For `Cc1cccc(/C=N/NC(=O)c2cc(Br)ccc2O)n1` the value was -26.5%; for `O=C(N/N=C\c1coc2ccccc2c1=O)c1ccco1`, -25.6%; for `O=C(NC(=S)Nc1nc(-c2ccc([N+](=O)[O-])cc2)cs1)c1ccco1`, 1% (active).
Regarding `CCC(C)(C)C1CCc2c(sc(NC(=O)c3ccccc3C(=O)O)c2C#N)C1` (stereo not drawn), the signal change vs control minus 3*SD hit threshold (margin above threshold, higher = more increase) was -7%.
On to `COc1ccc(OC)c(NC(=O)C(=O)NNC(=O)c2cccs2)c1`, for which the signal change vs control minus 3*SD hit threshold (margin above threshold, higher = more increase) was -26.1%.
`NS(=O)(=O)c1ccc(NC(=S)NCc2cccs2)cc1`: the signal change vs control minus 3*SD hit threshold (margin above threshold, higher = more increase) was -30.2%.
Take `CCC1CCCCN1C(=S)NC(=O)c1cccs1` (stereo not drawn): the signal change vs control minus 3*SD hit threshold (margin above threshold, higher = more increase) is -31.1%.
To `Cc1ccccc1Cc1c(C)nc2c(C(=O)NCc3ccc4c(c3)OCO4)cnn2c1C` belongs -30.9%; to `S=c1[nH]nc(Nc2ccc(Cl)cc2)s1`, -36.9%.
To `CCc1ccc(OCC(=O)Nc2ncn[nH]2)cc1` belongs -35.2%; to `Cc1ccc2[nH]c3c(c2c1)CNCC3`, -32%.
For `O=c1c2ccccc2nc(-c2cccc(Cl)c2)n1O`, the signal change vs control minus 3*SD hit threshold (margin above threshold, higher = more increase) is 0.8% (active).
For `N#C/C(=N\Nc1ccccc1F)c1nc(-c2ccccc2)cs1` the value was -39.4%.
As to `Cc1cc(C)c(NC(=O)C2CC3CCC2C3)c(C)c1` (stereo not drawn), the signal change vs control minus 3*SD hit threshold (margin above threshold, higher = more increase) is -16.2%.
As to `O=C(NC(=S)Nc1nc(-c2ccccc2)cs1)c1cncc(Br)c1`, the signal change vs control minus 3*SD hit threshold (margin above threshold, higher = more increase) was -17.9%.
